Shown are actives, neighbours in structure and some others; about 11% of the full set was active somewhere.
Sfp PPTase inh: qHTS Assay for Inhibitors of Bacillus subtilis Sfp phosphopantetheinyl transferase (PPTase); 4'-phosphopantetheinyl transferase ffp (Bacillus subtilis), Q9F4F7; Biochemical Sfp PPTase activity, qHTS; Potency, µM, inactives show largest response in the series, negative = inhibition, most hits filed as inhibitors; actives 3.5% (n = 310,000); AID 1490, 2009;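 note: the enzyme is Sfp with the accession as filed and its product quenches rhodamine fluorescence; potency is the fitted concentration of half-maximal effect; 0% = enzyme reaction without inhibitor and -100% = no enzyme wells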
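Sfp 15 nM + cpd, 15 min RT; start w/ rhodamine-CoA 5 uM, BHQ-2-YbbR 12.5 uM (final); 50 mM Hepes pH 7.6, 10 mM MgCl2, 0.01% NP-40, 0.01% BSA; read 525/598 nm at 0 and 30 min.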
Tau fibril ThT: qHTS for Inhibitors of Tau Fibril Formation, Thioflavin T Binding; Microtubule-associated protein tau (Homo sapiens), P10636; recombinant tau K18 P301L, heparin-induced fibrillization, ThT fluorescence; Potency, µM (highest dose often 57.4 µM), without a hit: at the highest dose activity, negative = inhibition, most hits filed as inhibitors; actives 2.1% (n = 270,000); note: potency is the fitted concentration of half-maximal effect; nearly all actives have a fitted effect of over 55% in size
Target sequence (P10636 561-689 P618L limits assumed): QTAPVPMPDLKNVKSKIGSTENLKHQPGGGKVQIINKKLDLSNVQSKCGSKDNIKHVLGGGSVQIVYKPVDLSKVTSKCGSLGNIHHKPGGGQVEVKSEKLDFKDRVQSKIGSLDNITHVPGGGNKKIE
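Recombinant human tau K18 fragment […] carrying P301L, 15 uM unlabeled plus 0.24 uM Alexa 594-labeled, was fibrillized with 20 uM heparin in 100 mM sodium acetate pH 7 for 6 hr at 37 C; 30 uM ThT fluorescence read after 1 hr.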
Tau fluor counter: Counterscreen qHTS for Inhibitors of Tau Fibril Formation, Fluorescence Polarization; tau K18 P301L Alexa594 fluorescence, heparin fibrillization; Potency, µM (titrated, usually from 57.7 µM), for inactives: at the highest dose activity change, negative = decrease; actives 0.93% (n = 280,000); AID 1463, 2008; note: potency is the fitted concentration of half-maximal effect; nearly all actives have a fitted effect of over 55% in size
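Human tau K18 P301L (15 uM unlabeled, 0.24 uM Alexa 594-labeled) in 100 mM sodium acetate pH 7 with 20 uM heparin, 6 hr at 37 C. ThT 30 uM added, 1 hr ambient; Alexa 594 FP and total fluorescence read at 555/632 nm.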
FBPA coupling cs: qHTS Assay for Inhibitors of Fructose-1,6-bisphosphate Aldolase from Giardia Lamblia: Coupling assay counterscreen. AID 2472, 2010. coupling enzyme system counterscreen, AmpLite Red fluorescence. actives 0.67% (n = 290,000). activity change, negative = inhibition, % at 58.2 µM, hits read low; in the data active = activity change below about -30%
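Coupling enzymes only (glyceraldehyde-3-phosphate) + compound, at 57.5 uM final, 10 min RT; add substrate/coupling/AmpLite Red mix, 20 min RT; fluorescence ex 525/em 598 nm. Actives flag coupling-system interference.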
G9a block: qHTS Assay for Inhibitors of Histone Lysine Methyltransferase G9a; G9a H3K9 monomethylation, AlphaScreen, 2 h; Potency, µM (titrated, usually from 102 µM), for the others: at the highest dose activity, negative = inhibition, actives largely listed as inhibitors; actives 8.8% (n = 350,000); AID 504332, 2011; Histone-lysine N-methyltransferase EHMT2 (Homo sapiens), Q96KQ7; note: potency is the fitted concentration of half-maximal effect; nearly all actives have a fitted effect of over 75% in size
Target sequence (Q96KQ7 913-1193 limits assumed): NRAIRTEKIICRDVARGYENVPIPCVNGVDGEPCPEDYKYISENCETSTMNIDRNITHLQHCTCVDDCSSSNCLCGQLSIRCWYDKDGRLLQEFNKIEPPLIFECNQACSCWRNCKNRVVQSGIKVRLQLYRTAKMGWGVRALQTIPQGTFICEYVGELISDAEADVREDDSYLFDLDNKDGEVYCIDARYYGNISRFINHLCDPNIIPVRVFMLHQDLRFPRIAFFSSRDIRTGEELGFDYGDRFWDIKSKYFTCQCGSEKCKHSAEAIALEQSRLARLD
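AlphaScreen read-out: biotin-H3K9 peptide (500 nM) methylation by 20 nM enzyme with 20 uM SAM, 2 h at room temperature after 15 min compound preincubation; anti-monomethyl H3K9 antibody plus donor/acceptor beads, 10 min dark.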
Tau FP inhib: qHTS for Inhibitors of Tau Fibril Formation, Fluorescence Polarization; K18 P301L tau heparin fibrillization, Alexa594 FP, 6 h; Potency, µM (series often up to 57.7 µM), inactives show at the highest dose activity, negative = inhibition, most hits filed as inhibitors; actives 0.39% (n = 280,000); AID 1468, 2008; note: potency is the fitted concentration of half-maximal effect; nearly all actives have a fitted effect of over 55% in size
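Human tau K18 […] P301L fragment, 15 uM unlabeled plus 0.24 uM Alexa 594-labeled tau (final), with compound and 20 uM heparin in 100 mM sodium acetate pH 7; 6 hr at 37 C, then Alexa 594 FP read.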
The depositor's hits bear a star; ? = inconclusive; · = not tested or not shown; [ ] = remark or other dose. Unless noted, calls come from the whole dose curve; as a rule, active = well fitted curve in the direction sought with a large enough effect; inconclusive = small, poorly fitted or top-dose-only effect, or another doubt; inactive = no such curve, though single readings can be large; an effect the other way counts as inactive or inconclusive. Unless noted, % is set by controls: 0 for no effect and ±100 for the full control effect.

SMILES | Sfp PPTase inh | Tau fibril ThT | Tau fluor counter | FBPA coupling cs | G9a block | Tau FP inhib
CCOc1ccccc1NC(=O)CCCc1nc(-c2ccccc2Cl)no1 | · | -16% | -22% | · | 22%[59 µM] | -12%
C=C1C(=O)[C@@]23[C@H](O)C[C@@H]4C(C)(C)CC[C@H](O)[C@]4(C)[C@@H]2C[C@H](O)[C@@H]1[C@H]3O | 45µM* | -16% | -6% | 7 | -2% | -7%
O=C(c1ccc(Cl)cc1)c1ccccc1C(=O)N1CCOCC1 | 12% | -7% | -3% | -19 | 7% | -1%
CCN(CC)CCCNCC(=O)Nc1ccc(OC)c(Cl)c1 | 7% | -7% | -3% | 3 | 8.9µM* | -2%
CC(C)N1C(=O)S/C(=C/c2ccc3c(c2)n(C)c(=O)n3C)C1=O | 12% | -10% | -5% | 1 | 6%[59 µM] | 0%
CC(=O)c1ccc(N2CCN(C(=O)c3cc(-c4ccncc4)nc4ccc(Cl)cc34)CC2)cc1 | -20% | · | · | · | 9%[12.7 µM] | ·
CC(C)CCNC(=O)C1CCC(=O)N1CCc1ccccc1 (centres undefined) | 7% | · | · | 2 | 21% | ·
CCc1cccc(NC(=O)CSc2nnc(Cc3ccc(OC)cc3)c(=O)[nH]2)c1 | · | · | · | · | 50µM* | ·
CCOc1ccc(CNC(=O)CCn2c(=O)c3cccn3c3cccnc32)cc1 | · | 11% | 5% | · | -28%[59 µM] | 7%
O=C(CN1C(=O)CSc2ccc(S(=O)(=O)N3CCCC3)cc21)Nc1cccc(Cl)c1 | · | 9% | ? | · | -32%[59 µM] | -8%
CN(C(=O)/C=C/c1ccc([N+](=O)[O-])s1)c1ccccc1 | -4% | ? | ? | 2 | 45µM* | 1%
c1ccc2c(c1)CCN2CCN1CCc2ccccc21 | -5% | -23% | -23% | -6 | 3.5µM* | 8%
O=C(NCc1ccccc1Cl)c1ccc(CS(=O)(=O)c2ccc(Br)cc2)o1 | · | -5% | -19% | · | -22%[59 µM] | 4%
O=[N+]([O-])c1cc(S(=O)(=O)N2CCCC2)ccc1O | 2% | -10% | -7% | 7 | 13%[59 µM] | -9%
O=C(OCc1ccco1)c1ccc(S(=O)(=O)N2CCCCC2)cc1 | 22µM* | ? | -13% | 1 | ? | -17%
CCCOc1ccc(N2C(=O)CC(N3CCN(c4ccccc4F)CC3)C2=O)cc1 (centres undefined) | 15% | -2% | -1% | -1 | 20%[59 µM] | 0%
Cc1cc(=O)oc2cc(OCC(O)Cn3ccnc3)ccc12 (centres undefined) | 13% | · | · | 1 | ? | ·
COc1cccc(CN2CC(C(=O)NCCC3=CCCCC3)CCC2=O)c1 (centres undefined) | 2% | · | · | -4 | 8%[59 µM] | ·
CNc1nc(-c2c(C)n(C)c3ccc(OC)cc23)cs1 | -15% | · | · | -9 | 45µM* | ·
Cc1cccc(NC(=O)CSc2nnc(-c3ccco3)c(-c3ccco3)n2)c1 | 7.9µM* | 14µM* | ? | -5 | 8.9µM* | ?
CCOc1cccc(/C=N/NS(=O)(=O)c2ccc(C)c([N+](=O)[O-])c2)c1O | 56µM* | -10% | -8% | 13 | ? | 10%
O=S(=O)(c1cccs1)N1CN(Cc2ccc(Cl)cc2)c2nc3ccccc3nc21 | 13% | 4% | -11% | 5 | 55%[59 µM] | -16%
CCCOc1ccc2nc(C)c(CCC)c(SC(=N)N)c2c1 | ? | ? | -18% | 1 | 40µM* | -14%
